Experimental data taken from publication PMC9911399, “Two distinct binding modes provide the RNA-binding protein RbFox with extraordinary sequence specificity”.
Positions count from the first letter of the chain named. In all, about 16,000 sequences were measured (“ka relative to ugcaugu”: median about 0.096, highest 2% from about 0.35 on). The full list was thinned out, with the highest values kept by preference.

T1: RBFOX1 RRM RbFoxmut (Fox-RRM*) (Homo sapiens, UniProt Q9NWB1 109-208, R118D;E147R;N151S;E152T)
T1 sequence: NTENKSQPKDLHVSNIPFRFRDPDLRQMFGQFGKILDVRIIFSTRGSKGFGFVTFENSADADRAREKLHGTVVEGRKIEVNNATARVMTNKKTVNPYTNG

B1: ACGUAGU (DNA:RNA)
RNA: GGGAGACCGGAAUUCAGAUUGUCCACGUAGUUUAAAUCCCGUCGUAGCCACCA
DNA 1: CAATCTGAATTCCGGTCTCCC
DNA 2: TGGTGGCTACGACGGGATT
B2: CAACGCA (DNA:RNA)
RNA: GGGAGACCGGAAUUCAGAUUGUCCCAACGCAUUAAAUCCCGUCGUAGCCACCA
DNA 1: CAATCTGAATTCCGGTCTCCC
DNA 2: TGGTGGCTACGACGGGATT
B3: UGUAUAC (DNA:RNA)
RNA: GGGAGACCGGAAUUCAGAUUGUCCUGUAUACUUAAAUCCCGUCGUAGCCACCA
DNA 1: CAATCTGAATTCCGGTCTCCC
DNA 2: TGGTGGCTACGACGGGATT
B4: UUCCAAG (DNA:RNA)
RNA: B3 RNA with G26U, U27C, A28C, U29A, C31G
DNA 1: CAATCTGAATTCCGGTCTCCC
DNA 2: TGGTGGCTACGACGGGATT
B5: AUCGUGG (DNA:RNA)
RNA: B1 RNA with C26U, G27C, U28G, A29U, U31G
DNA 1: CAATCTGAATTCCGGTCTCCC
DNA 2: TGGTGGCTACGACGGGATT
B6: CGUUUCG (DNA:RNA)
RNA: B3 RNA with U25C, A28U, A30C, C31G
DNA 1: CAATCTGAATTCCGGTCTCCC
DNA 2: TGGTGGCTACGACGGGATT
B7: CAAAACG (DNA:RNA)
RNA: B2 RNA with C28A, G29A, A31G
DNA 1: CAATCTGAATTCCGGTCTCCC
DNA 2: TGGTGGCTACGACGGGATT
B8: GAGAGGA (DNA:RNA)
RNA: B2 RNA with C25G, A27G, C28A, C30G
DNA 1: CAATCTGAATTCCGGTCTCCC
DNA 2: TGGTGGCTACGACGGGATT
B9: GUAUGAG (DNA:RNA)
RNA: B2 RNA with C25G, A26U, C28U, C30A, A31G
DNA 1: CAATCTGAATTCCGGTCTCCC
DNA 2: TGGTGGCTACGACGGGATT
B10: CUAUGAG (DNA:RNA)
RNA: B2 RNA with A26U, C28U, C30A, A31G
DNA 1: CAATCTGAATTCCGGTCTCCC
DNA 2: TGGTGGCTACGACGGGATT
B11: GGAUGAG (DNA:RNA)
RNA: B2 RNA with C25G, A26G, C28U, C30A, A31G
DNA 1: CAATCTGAATTCCGGTCTCCC
DNA 2: TGGTGGCTACGACGGGATT
B12: GAAUGAG (DNA:RNA)
RNA: B2 RNA with C25G, C28U, C30A, A31G
DNA 1: CAATCTGAATTCCGGTCTCCC
DNA 2: TGGTGGCTACGACGGGATT
B13: CGAUGAG (DNA:RNA)
RNA: B2 RNA with A26G, C28U, C30A, A31G
DNA 1: CAATCTGAATTCCGGTCTCCC
DNA 2: TGGTGGCTACGACGGGATT
B14: GAUUGAG (DNA:RNA)
RNA: B2 RNA with C25G, A27U, C28U, C30A, A31G
DNA 1: CAATCTGAATTCCGGTCTCCC
DNA 2: TGGTGGCTACGACGGGATT
B15: AUUACUA (DNA:RNA)
RNA: B3 RNA with U25A, G26U, U29C, A30U, C31A
DNA 1: CAATCTGAATTCCGGTCTCCC
DNA 2: TGGTGGCTACGACGGGATT
B16: GUCGGCA (DNA:RNA)
RNA: B2 RNA with C25G, A26U, A27C, C28G
DNA 1: CAATCTGAATTCCGGTCTCCC
DNA 2: TGGTGGCTACGACGGGATT
B17: GGCAUUG (DNA:RNA)
RNA: B3 RNA with U25G, U27C, A30U, C31G
DNA 1: CAATCTGAATTCCGGTCTCCC
DNA 2: TGGTGGCTACGACGGGATT
B18: GGCAUUC (DNA:RNA)
RNA: B3 RNA with U25G, U27C, A30U
DNA 1: CAATCTGAATTCCGGTCTCCC
DNA 2: TGGTGGCTACGACGGGATT
B19: GGCAUCC (DNA:RNA)
RNA: B3 RNA with U25G, U27C, A30C
DNA 1: CAATCTGAATTCCGGTCTCCC
DNA 2: TGGTGGCTACGACGGGATT
B20: GGCAUCG (DNA:RNA)
RNA: B3 RNA with U25G, U27C, A30C, C31G
DNA 1: CAATCTGAATTCCGGTCTCCC
DNA 2: TGGTGGCTACGACGGGATT
B21: GGCACCG (DNA:RNA)
RNA: B3 RNA with U25G, U27C, U29C, A30C, C31G
DNA 1: CAATCTGAATTCCGGTCTCCC
DNA 2: TGGTGGCTACGACGGGATT
B22: CGAUGAA (DNA:RNA)
RNA: B2 RNA with A26G, C28U, C30A
DNA 1: CAATCTGAATTCCGGTCTCCC
DNA 2: TGGTGGCTACGACGGGATT
B23: AAAAUAC (DNA:RNA)
RNA: B3 RNA with U25A, G26A, U27A
DNA 1: CAATCTGAATTCCGGTCTCCC
DNA 2: TGGTGGCTACGACGGGATT
B24: CCACGAC (DNA:RNA)
RNA: B2 RNA with A26C, C30A, A31C
DNA 1: CAATCTGAATTCCGGTCTCCC
DNA 2: TGGTGGCTACGACGGGATT
B25: AUUAACG (DNA:RNA)
RNA: B1 RNA with C26U, G27U, U28A, G30C, U31G
DNA 1: CAATCTGAATTCCGGTCTCCC
DNA 2: TGGTGGCTACGACGGGATT
B26: AUGAUUC (DNA:RNA)
RNA: B3 RNA with U25A, G26U, U27G, A30U
DNA 1: CAATCTGAATTCCGGTCTCCC
DNA 2: TGGTGGCTACGACGGGATT
B27: AUGAUUG (DNA:RNA)
RNA: B1 RNA with C26U, U28A, A29U, G30U, U31G
DNA 1: CAATCTGAATTCCGGTCTCCC
DNA 2: TGGTGGCTACGACGGGATT
B28: ACCAUGA (DNA:RNA)
RNA: B1 RNA with G27C, U28A, A29U, U31A
DNA 1: CAATCTGAATTCCGGTCTCCC
DNA 2: TGGTGGCTACGACGGGATT
B29: AUGAAUC (DNA:RNA)
RNA: B1 RNA with C26U, U28A, G30U, U31C
DNA 1: CAATCTGAATTCCGGTCTCCC
DNA 2: TGGTGGCTACGACGGGATT
B30: AUGAAUG (DNA:RNA)
RNA: B1 RNA with C26U, U28A, G30U, U31G
DNA 1: CAATCTGAATTCCGGTCTCCC
DNA 2: TGGTGGCTACGACGGGATT
B31: AUCCAUG (DNA:RNA)
RNA: B1 RNA with C26U, G27C, U28C, G30U, U31G
DNA 1: CAATCTGAATTCCGGTCTCCC
DNA 2: TGGTGGCTACGACGGGATT

What follows are binders tested against T1, RBFOX1 RRM RbFoxmut (Fox-RRM*) (assay: EMSA; HiTS-Eq, 1 nM pool, 10 min; buffer printed only for the single-RNA assays: 10 mM Tris pH 7.5, 150 mM NaCl, 3.4 mM EDTA, 0.001% NP-40, 30 C). Conditions: tags: His6 N-terminal (pET28a); label: 5' 32P.
How it was run: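 A pool of RNA with 7 randomized nucleotides, 5′-radiolabelled and with DNA-annealed flanks, was equilibrated at 1 nM for 10 min in 50 µL with purified RbFox RRM, wild type or mutant, across increasing protein concentrations. Free RNA was separated by 8% native PAGE, excised, reverse-transcribed, barcoded by PCR and sequenced. Relative association constants were obtained from read-count changes of each RNA species versus the control reaction and normalised to the cognate motif.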
With B1 the binding signal was 0.15 KA relative to UGCAUGU.
With B2 the binding signal was 0.161 KA relative to UGCAUGU.
In the case of B3, the binding signal is reported as 0.114 KA relative to UGCAUGU.
B4 was tested, and the binding signal was 0.0952 KA relative to UGCAUGU.
With B5 the binding signal was 0.124 KA relative to UGCAUGU.
For B6, the binding signal was 0.17 KA relative to UGCAUGU.
With B7 the binding signal was 0.0837 KA relative to UGCAUGU.
In the case of B8, the binding signal is reported as 0.0596 KA relative to UGCAUGU.
B9 was tested, and the binding signal was 0.513 KA relative to UGCAUGU.
B10 was tested, and the binding signal was 0.107 KA relative to UGCAUGU.
B11 was tested, and the binding signal was 0.225 KA relative to UGCAUGU.
With B12 the binding signal was 0.983 KA relative to UGCAUGU.
B13 was tested, and the binding signal was 0.133 KA relative to UGCAUGU.
In the case of B14, the binding signal is reported as 0.183 KA relative to UGCAUGU.
In the case of B15, the binding signal is reported as 0.129 KA relative to UGCAUGU.
B16 was tested, and the binding signal was 0.13 KA relative to UGCAUGU.
For B17, the binding signal was 0.394 KA relative to UGCAUGU.
With B18 the binding signal was 0.119 KA relative to UGCAUGU.
B19 was tested, and the binding signal was 0.229 KA relative to UGCAUGU.
In the case of B20, the binding signal is reported as 0.467 KA relative to UGCAUGU.
For B21, the binding signal was 0.132 KA relative to UGCAUGU.
With B22 the binding signal was 0.123 KA relative to UGCAUGU.
B23 was tested, and the binding signal was 0.076 KA relative to UGCAUGU.
B24 was tested, and the binding signal was 0.0943 KA relative to UGCAUGU.
In the case of B25, the binding signal is reported as 0.134 KA relative to UGCAUGU.
In the case of B26, the binding signal is reported as 0.139 KA relative to UGCAUGU.
B27 was tested, and the binding signal was 0.428 KA relative to UGCAUGU.
For B28, the binding signal was 0.076 KA relative to UGCAUGU.
With B29 the binding signal was 0.334 KA relative to UGCAUGU.
For B30, the binding signal was 1.02 KA relative to UGCAUGU.
With B31 the binding signal was 0.1 KA relative to UGCAUGU.
